Experimental findings from PubChem BioAssay are described below.

Active and inactive are the calls of the source. Unless noted, the rule behind the calls is not given here.

Assay [1] concerns XIP peptide (Xip251-270) binding. Nature of the assay: small-molecule binders of XIP peptide, primary screen, biochemical, small-molecule microarray, fluorescence 635/667 nm, 0.1 µg/mL protein (AID 1182). Conditions: fluorescent protein binding, 635 nm, higher = more signal, called active from +8 up or from −8 down.
Another assay relates to XIP peptide (Xip251-270). Nature of the assay: small-molecule binders of XIP peptide, primary screen, biochemical, small-molecule microarray, fluorescence 635/667 nm, 0.5 µg/mL protein (AID 1183). Conditions: small-molecule microarray binding, fluorescence 635 nm; higher = more signal.
Assay [2] is described as follows: Plasmodium falciparum growth inhibition, primary screen, strain 3D7, DAPI fluorescence, 100 nL (AID 1184).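 Note: parasites grown inside human red blood cells in medium with human serum.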 The conditions noted are these: P. falciparum 3D7 growth, 3 d, higher = more signal.
Assay [3] addresses Homeobox protein Hox-A13 (Mus musculus) (UniProt Q62424). The experiment in a line: inhibitors of HoxA13-DNA binding, primary screen, biochemical, fluorescence polarization, labeled oligonucleotide (AID 1185). Conditions: 15 min, higher = more signal, called active from +8 up or from −8 down.
The nature of assay [4]: inhibitors of hydroxyurea-induced Chk1 phosphorylation, primary screen, imaging, HeLa, phospho-Chk1 antibody, percent positive cells (AID 1186). The conditions noted are these: hydroxyurea-induced phospho-Chk1 immunofluorescence imaging, higher = more signal.
A short description of assay [5]: inhibitors of hydroxyurea-induced Chk1 phosphorylation, primary screen, imaging, HeLa, phospho-Chk1 nuclear intensity (AID 1187). The conditions noted are these: hydroxyurea-induced phospho-Chk1 immunofluorescence imaging, higher = more signal.

Sequence of Homeobox protein Hox-A13 (Mus musculus) (Q62424 whole entry, looked up): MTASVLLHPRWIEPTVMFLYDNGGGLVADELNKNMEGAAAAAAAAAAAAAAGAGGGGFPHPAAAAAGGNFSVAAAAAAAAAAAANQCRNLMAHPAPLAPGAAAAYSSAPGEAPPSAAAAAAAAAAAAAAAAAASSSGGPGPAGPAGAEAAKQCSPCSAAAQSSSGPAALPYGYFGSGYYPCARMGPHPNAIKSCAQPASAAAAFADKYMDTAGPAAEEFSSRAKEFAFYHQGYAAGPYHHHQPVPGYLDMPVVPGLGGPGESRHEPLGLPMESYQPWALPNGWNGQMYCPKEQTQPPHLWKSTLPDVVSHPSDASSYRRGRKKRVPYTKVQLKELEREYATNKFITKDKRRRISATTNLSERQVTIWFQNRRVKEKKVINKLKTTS

For `C#CCN(Cc1ccccc1Br)[C@H](/C=C/c1ccccc1)[C@@H](O)Cc1ccccc1`, the results for the composite z-score (in assay [1]; in the assay with XIP peptide (Xip251-270)) were -0.368 (inactive) and -0.115, respectively. Also, the z-score in assay [2] is -0.717; in assay [3] it was -0.384 (inactive); in assay [4], -0.162 (inactive); in assay [5], 0.103 (inactive).

As to `COc1ccc(C#Cc2ccc3c(c2)[C@]2(C(=O)N3)[C@H](c3ccc(OCCO)cc3)N3[C@H](c4ccccc4)[C@H](c4ccccc4)OC(=O)[C@H]3[C@@H]2C(=O)NC[C@H](O)c2ccccc2)cc1`, the composite z-score in assay [1] was 0.47 (inactive); with XIP peptide (Xip251-270), 0.691. The z-score in assay [2] is -1.78; in assay [3], -1.01 (inactive); in assay [4] it was -0.387 (inactive); in assay [5], -0.263 (inactive).

Consider `COCCCNC(=O)[C@@]1(Sc2ccc(C)cc2)CC(=O)N(C2Cc3ccccc3C2)[C@@H]1c1ccc(CO)cc1`, for which the composite z-score was 0.33 (inactive) in assay [1] and 0.446 in the assay with XIP peptide (Xip251-270). Besides, the z-score is -1.52 in assay [2], -3.56 (inactive) in assay [3], -0.0691 (inactive) in assay [4] and 0.0579 (inactive) in assay [5].

For the compound `O=C(NCCN1CCOCC1)[C@@H]1c2ccccc2C(=O)N(Cc2ccccc2Cl)[C@H]1c1ccc(CO)cc1`, the composite z-score in assay [1] is -0.121 (inactive); with XIP peptide (Xip251-270) it was -0.209. Also, the z-score in assay [2] was -0.879; in assay [3], -4.26 (inactive); in assay [4], -0.0685 (inactive); in assay [5], 0.227 (inactive).

In the case of `COc1ccc(C#Cc2ccc3c(c2)[C@]2(C(=O)N3)[C@H](C(=O)O)[C@H]3C(=O)O[C@H](c4ccccc4)[C@H](c4ccccc4)N3[C@@H]2c2ccc(O)cc2)cc1`, the composite z-score in assay [1] was 1.14 (inactive); in the assay on XIP peptide (Xip251-270), -0.516. Moreover, the z-score in assay [2] was -1.47; in assay [3], -6.25 (inactive); in assay [4], -0.366 (inactive); in assay [5], -0.651 (inactive).

For `C#Cc1cc2ccccc2oc1=O`, the results for the composite z-score (in assay [1]; with XIP peptide (Xip251-270)) were 0.151 (inactive) and 0.35, respectively. Moreover, the z-score in assay [2] was -0.744; in assay [3], -1.51 (inactive); in assay [4] it was 0.318 (inactive); in assay [5], -0.6 (inactive).

For `N[C@@H](Cc1ccccc1)C(=O)NCc1cn(Cc2ccccc2)nn1`, the figures for the composite z-score (in assay [1]; in the assay with XIP peptide (Xip251-270)) were -0.221 (inactive) and -0.984, respectively. The z-score in assay [2] is -0.581; in assay [3], -0.368 (inactive); in assay [4], -0.167 (inactive); in assay [5], 0.0852 (inactive).

As to `CCCCCCCCCCC(O)C1C=CC2C(=O)N(c3ccccc3)C(=O)C2N1Nc1ccc(C#N)cc1` (configuration not stated), the composite z-score in assay [1] was 1.53 (inactive); in the assay on XIP peptide (Xip251-270), 0.419. Moreover, the z-score in assay [2] is -0.562; in assay [3], -1.23 (inactive); in assay [4], 0.0905 (inactive); in assay [5], 0.15 (inactive).

As to `CC(=O)N1CC2(CC2)CC1c1ccccc1` (configuration not stated), the composite z-score is 0.485 (inactive) in assay [1] and 0.915 in the assay with XIP peptide (Xip251-270). The z-score in assay [2] is -0.0608; in assay [3], -1.06 (inactive); in assay [4], 0.465 (inactive); in assay [5], 0.444 (inactive).

Turning to `[N-]=[N+]=NCc1ccccc1[C@@H]1OC(c2ccc(OCCCO)cc2)=N[C@]1(CCS(=O)(=O)c1ccccc1)C(=O)O`, the composite z-score is 0.573 (inactive) in assay [1] and 0.964 in the assay on XIP peptide (Xip251-270). Also, the z-score in assay [2] was 0.692; in assay [3] it was -4.86 (inactive); in assay [4] it was 0.162 (inactive); in assay [5] it was 0.23 (inactive).

As for `C=C(COC)/C(=C/C[C@H](OC(=O)c1ccncc1)c1ccc(CO)o1)c1cnc2ccccc2c1`, the composite z-score in assay [1] was 1.02 (inactive); in the assay on XIP peptide (Xip251-270), 0.447. The z-score was 0.834 in assay [2], -5.63 (inactive) in assay [3], -0.429 (inactive) in assay [4] and -0.442 (inactive) in assay [5].

With `COC(=O)C1=CC(CCCO)=CC(c2ccc(CN3CCCC3)cc2)N(Cc2cccc(OC(F)(F)F)c2)C=C1C(=O)OC` (configuration not stated), the results for the composite z-score (in assay [1]; in the assay on XIP peptide (Xip251-270)) were 1.68 (inactive) and 0.677, respectively. Moreover, the z-score was -2.09 in assay [2], -5.07 (inactive) in assay [3], -0.268 (inactive) in assay [4] and -0.184 (inactive) in assay [5].

As to `NC(=O)[C@H]1[C@@H]2C(=O)O[C@@H](c3ccccc3)[C@@H](c3ccccc3)N2[C@@H](c2ccc(OCCO)cc2)[C@]12C(=O)Nc1ccc(C#CCCO)cc12`, the composite z-score in assay [1] was 0.32 (inactive); with XIP peptide (Xip251-270), 0.357. In addition, the z-score in assay [2] is 0.358; in assay [3], -4.68 (inactive); in assay [4], -0.317 (inactive); in assay [5], -0.838 (inactive).

For the compound `O=C(NCCN1CCOCC1)[C@@H]1c2ccccc2C(=O)N(C2Cc3ccccc3C2)[C@H]1c1ccc(CO)cc1`, the composite z-score in assay [1] was 1.54 (inactive); with XIP peptide (Xip251-270), 0.584. Moreover, the z-score in assay [2] is -0.98; in assay [3], -3.28 (inactive); in assay [4], -0.61 (inactive); in assay [5], -0.411 (inactive).

For `CCCCCC1=C2CNC(C)(C(=O)OC)C=C2C(C)C1=O` (configuration not stated), the composite z-score in assay [1] is -0.22 (inactive); in the assay on XIP peptide (Xip251-270), -0.513. Further, the z-score was 0.157 in assay [2], -5.3 (inactive) in assay [3], 1.37 (inactive) in assay [4] and 1.45 (inactive) in assay [5].

As to `Cc1ccc(S[C@]2(C(=O)NCC(F)(F)F)CC(=O)N(Cc3cc(C(F)(F)F)cc(C(F)(F)F)c3)[C@@H]2c2ccc(CO)cc2I)cc1`, the composite z-score is 1.46 (inactive) in assay [1] and 0.981 in the assay with XIP peptide (Xip251-270). Moreover, the z-score in assay [2] is -0.609; in assay [3], -2.68 (inactive); in assay [4] it was 0.427 (inactive); in assay [5] it was 0.684 (inactive).

As for `CC(CO)N1C(=O)[C@@H]2[C@H]3C(=O)OCC=C[C@H]3OC23C=CCN(Cn2nnc4ccccc42)C(=O)[C@@H]13` (some centres not stated), the composite z-score is -0.0787 (inactive) in assay [1] and -1.27 in the assay with XIP peptide (Xip251-270). Also, the z-score in assay [2] is 0.212; in assay [3] it was -3.47 (inactive); in assay [4], 0.612 (inactive); in assay [5], 0.424 (inactive).
